NPC1 prom act: activators of NPC1 promoter; Potency, µM (top dose mostly 9.22 µM), without a hit: at the highest dose activation, hits mostly activators; 320,000 tested, 2.4% active; Huh7 NPC1 promoter luciferase reporter, 24 h; also: % of control where 0% means no effect; nearly all actives have a fitted effect of over 60% in size
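Luminescence from an NPC1 promoter-driven luciferase reporter in stably transfected Huh7 cells was measured after 24 h compound treatment at 37 °C, followed by 10 min ambient incubation with luciferase detection reagent.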
SMN2 splice enh: enhancers of SMN2 splice variant expression; HEK293 SMN2-luciferase splicing reporter, luminescence, 30-36 h; Potency, µM (top dose mostly 46.1 µM), for inactives: at the highest dose activity change, positive = activation, actives largely listed as activators; 210,000 tested, 2.8% active; AID 1458; also: % of control where 0% means no effect; nearly all actives have a fitted effect of over 55% in size
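HEK293 cells carry an SMN2 […]–luciferase reporter in which exon 7 inclusion puts luciferase in frame. Cells were plated 10-12 h before compound addition, then incubated 30-36 h at 37C. ONE-Glo luminescence was read; sodium butyrate at 4.5 mM final served as control.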
FLuc counter: firefly luciferase modulation, counter-screen for miR-21 project. P08659. purified FLuc, Km substrates, luminescence inhibition. Potency, µM (titrated, usually from 57.5 µM), without a hit: at the highest dose activity change, negative = inhibition, most hits filed as inhibitors. 360,000 tested, 6.9% active. AID 588342;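 also: plate controls were vehicle for no effect and reference inhibitor for full effect; nearly all actives have a fitted effect of over 55% in size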
Target sequence (P08659 whole entry, looked up): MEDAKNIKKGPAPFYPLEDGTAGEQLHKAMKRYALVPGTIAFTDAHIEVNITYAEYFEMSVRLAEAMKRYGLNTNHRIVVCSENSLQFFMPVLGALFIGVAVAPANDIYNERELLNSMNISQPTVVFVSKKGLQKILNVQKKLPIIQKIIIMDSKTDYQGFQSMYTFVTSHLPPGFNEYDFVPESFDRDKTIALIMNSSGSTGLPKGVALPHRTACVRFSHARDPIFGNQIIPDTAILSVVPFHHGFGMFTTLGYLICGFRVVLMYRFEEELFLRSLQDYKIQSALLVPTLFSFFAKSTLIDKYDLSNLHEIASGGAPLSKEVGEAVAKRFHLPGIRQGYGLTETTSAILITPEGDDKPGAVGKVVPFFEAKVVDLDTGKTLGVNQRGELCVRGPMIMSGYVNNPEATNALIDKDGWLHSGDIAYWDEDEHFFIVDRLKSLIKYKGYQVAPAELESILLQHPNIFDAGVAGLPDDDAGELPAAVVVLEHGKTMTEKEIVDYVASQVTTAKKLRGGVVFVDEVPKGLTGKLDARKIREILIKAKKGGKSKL
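Purified P. pyralis luciferase (10nM final) with 10uM D-luciferin and 10uM ATP (Km levels) in 50mM Tris acetate pH 7.5, 10mM Mg acetate, 0.01% Tween-20, 0.05% BSA; qHTS 6-point titration, ~60 µM downward; luminescence read.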
Rab9 prom act: Rab9 promoter activation. Huh7 Rab9 promoter-luciferase reporter, luminescence, 24 h. Potency, µM (top dose mostly 9.22 µM), for the others: at the top dose activation, negative = inhibition, most hits filed as activators. 320,000 tested, 2.8% active; also: % of control where 0% means no effect; nearly all actives have a fitted effect of over 60% in size
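Promoter activation is measured as luciferase luminescence in Huh7 cells stably transfected with a Rab9 promoter–luciferase construct, following 24 h compound exposure at 37 °C and 10 min reagent incubation at ambient temperature.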
ELG1 genotox: genotoxicity induction in ELG1-luciferase HEK293T cells; HEK293T ELG1-luciferase reporter, luminescence, 16 h; Potency, µM (top dose mostly 46 µM), for the others: at the top dose activity change, positive = activation, hits mostly activators; 330,000 tested, 1.3% active; also: % of control where 0% means no effect; nearly all actives have a fitted effect of over 60% in size
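Genotoxicity was scored as increased ELG1-luciferase reporter signal, measured by ONE-Glo luminescence (30 min, room temperature). Compound or vehicle exposure of the HEK293T reporter cells lasted 16 hr at 37°C.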
ELG1 repair inh: inhibitors of ELG1-dependent DNA repair in HEK293T cells. HEK293T ELG1-luciferase reporter, luminescence, 16 h; DNA damage induced by 5-fluorouridine. Potency, µM (top dose mostly 46.1 µM), for the others: top-dose activity change, negative = inhibition, hits mostly inhibitors. AID 504467. 330,000 tested, 2.3% active; also: % is scaled to controls: 0 for no effect and ±100 for the full control effect; nearly all actives have a fitted effect of over 55% in size
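5-Fluorouridine DNA damage + compound/DMSO, 2,000 cells/well, 16 h, 37 °C/5% CO2. ONE-Glo, 30 min RT, luminescence. Readout = decrease in reporter signal.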
The depositor's hits bear a star; ? = inconclusive; / = no result given; [ ] = another dose, or the depositor's remark. This is a sample that favours compounds with a hit; in the whole collection about 9.2% have one here. Calls follow the shape of the dose curve; as a rule, active = well fitted curve in the direction sought with a large enough effect; inconclusive = small, poorly fitted or top-dose-only effect, or another doubt; inactive = no such curve, though single readings can be large; an effect the other way counts as inactive or inconclusive. Potency is read from the fitted curve at half-maximal effect.

SMILES | NPC1 prom act | SMN2 splice enh | FLuc counter | Rab9 prom act | ELG1 genotox | ELG1 repair inh
CN(C(=O)COC(=O)CN1C(=O)C2CC=CCC2C1=O)c1ccccc1 (configuration not stated) | 1% | / | 4% | -6% | -1% | ?
CC(/C=C/c1ccc(OCc2ccccc2)cc1)=N\O | 2.8µM* | 11µM* | 2.4µM* | 2.8µM* | 15µM* | ?
O=C(O)c1ccc(-n2nc(C(F)(F)F)c3c2CCCC3)cc1 | -3% | 8% | ? | 13% | 0% | 17%
C=CCC[C@@H](Cc1ccc(F)cc1)C(=O)OC[C@@H](Cc1c[nH]c2ccccc12)NC(=O)[C@H](CC=C)CC(=O)N(CCO)Cc1ccccc1 | / | / | / | / | -12% | 18µM*
COc1ccc(C2=NC(c3ccccc3)CO2)cc1 (configuration not stated) | 3.2µM* | ? | 1.5µM* | 3.5µM* | ? | ?
Cc1ccc(C)c(NC(=O)Cn2cc(S(=O)(=O)NC(C)C)c(S(=O)(=O)NC(C)C)c2)c1 | / | / | -2% | / | / | /
NNC(=O)CN1CCN(c2ncc(C(F)(F)F)cc2Cl)CC1 | -1% | -36% | -2% | -2% | 4% | -13%
CN=c1scc(-c2ccco2)n1/N=C/c1ccc(O)c(O)c1 | -15% | 7.9µM* | 0.67µM* | -25% | ? | ?
CC(OC(=O)c1ccc2c(c1)OCCO2)C(=O)c1ccccc1 (configuration not stated) | 0.71µM* | / | 0.85µM* | 0.5µM* | ? | ?
COc1ccc(CCN(C)S(=O)(=O)c2cn(C)c(=O)n(C)c2=O)cc1OC | 3% | / | / | -6% | 1% | 24%
CCNc1ccc(C(=O)OCC)cc1NC(=O)c1cccc(N(C)C)c1 | -9% | 12% | ? | -7% | 6% | ?
Cc1cccc(NC(=O)c2nc[nH]c2C(=O)NCCCCCCNC(=O)c2[nH]cnc2C(=O)Nc2cccc(C)c2)c1 | 1% | / | -2% | -4% | -6% | 9.2µM*
COc1ccc(C2CC(c3ccccc3)=NN2c2ccc(Cl)c(C(=O)O)c2)cc1 (configuration not stated) | 0% | / | 21µM* | 0% | 6% | 6%
O=C(Cn1c2ccccc2c2nc3n(c(=O)c21)CCCS3)Nc1ccccc1 | -6% | / | -2% | -7% | 11% | 5.2µM*
CCOC(=O)c1c(S(=O)(=O)N(C)Cc2ccccc2)c(C)n(C)c1C | 2% | / | 0% | -2% | 0%[9.26 µM] | -1%
O=C(NCCN1CCOCC1)c1c(O)nc2sccn2c1=O | -1% | / | 7% | -1% | 1% | 22%
Cc1ccc2c(c1)-c1c(cnn1CC(=O)N1CCN(c3ccccc3F)CC1)CO2 | / | 16% | -2% | / | / | /
COc1cc(Cl)c(NS(=O)(=O)c2cc3[nH]c(=O)c(=O)[nH]c3cc2C)c(OC)c1 | -2% | / | -2% | 2% | 1% | 22%
O=C(COc1ccc(Cl)cc1Cl)NNC(=S)Nc1ccc(F)cc1 | 1% | / | 17µM* | -3% | -1% | 16%
CC1CCCC(NC(=O)CNCc2ccccc2F)C1C (configuration not stated) | -4% | 12% | -2% | -3% | -2% | -6%
Cc1cccc(C(=O)Nc2nnc(S(=O)(=O)N3c4ccccc4CC3C)s2)c1 (configuration not stated) | / | / | -10% | / | / | /
O=C(N/N=C\C=C\c1ccc2c(c1)OCO2)C1COc2ccccc2O1 (configuration not stated) | 1% | 8% | ? | 2% | -2% | -8%
CC(C)c1ccc(CNc2ccc3c(c2)ncn3C)cc1 | 3.2µM* | / | 15µM* | 3.5µM* | 10% | ?
O=C(N/N=C/c1ccc[nH]1)c1cccc([N+](=O)[O-])c1 | -8% | -2% | 1% | -3% | 2% | 2%
Nc1ccc(-c2nc3c(ccc4ccccc43)[nH]2)cc1 | ? | / | 2.4µM* | ? | ? | ?
C=CCC1(Cl)C(=O)C(Cl)=C(N2CCN(C)CC2)C1(OC)OC (configuration not stated) | -4% | / | 1% | -2% | 3% | -1%
O=C(NCCOc1ccccc1)C(=O)c1c[nH]c2ccccc12 | 12% | / | 27µM* | 14% | 4% | ?
